Rows were chosen to be rich in hits. Some 4.7% of all compounds tested hit in one or more screens of this group.
D3 antag: antagonists of human D3 dopamine receptor | 2.5% of 360,000 active | max response, negative = inhibition, % | P35462 | AID 652054 | D3R cells, DiscoveRx beta-arrestin luminescence, antagonist mode; stronger effect = lower value; in the data active = max response below about -50%; inconclusive = no clear call, values can overlap the other calls; note: % is set by controls: 0 for no effect and ±100 for the full control effect
Target sequence (P35462 whole entry, looked up): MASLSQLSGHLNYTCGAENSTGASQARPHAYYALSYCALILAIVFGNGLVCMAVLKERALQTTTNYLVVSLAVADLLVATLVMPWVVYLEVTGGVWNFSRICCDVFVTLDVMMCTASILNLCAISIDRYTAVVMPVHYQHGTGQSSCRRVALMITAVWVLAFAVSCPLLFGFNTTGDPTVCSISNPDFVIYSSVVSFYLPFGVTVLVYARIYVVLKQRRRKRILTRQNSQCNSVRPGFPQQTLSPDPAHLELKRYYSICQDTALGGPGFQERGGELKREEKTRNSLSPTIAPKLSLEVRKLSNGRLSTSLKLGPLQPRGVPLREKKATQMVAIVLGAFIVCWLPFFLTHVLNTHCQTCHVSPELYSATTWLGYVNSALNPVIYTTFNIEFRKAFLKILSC
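Cells expressing the human receptor were seeded at 1500 cells/well, incubated overnight at 37 degrees C in 5% CO2, then exposed to library compounds with dopamine controls for 90 minutes at 37 degrees C before luminescent detection.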
TGFb inhibitor: TGF-b pathway inhibition; HepG2 CAGA-GFP TGF-b/SMAD3 reporter, GFP fluorescence, 18 h; TGF-beta stimulated, 500 pg/mL final; Potency, µM (doses to about 46.1 µM), without a hit: top-dose activity, negative = inhibition, usual class: inhibitors; 1.2% of 410,000 active; note: potency is the fitted concentration of half-maximal effect; % is set by controls: 0 for no effect and ±100 for the full control effect; nearly all actives have a fitted effect of over 65% in size
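GFP signal (ex488/em500-530) from TGF-beta-stimulated HEPG2 CAGA-GFP cells, 500 pg/mL final, 18 h at 37 degrees C in DMEM plus 1% FBS, normalized to unstimulated and DMSO-stimulated controls.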
DRD3 agonist: activates the human D3 dopamine receptor; D3R DiscoveRx beta-arrestin cells, luminescence, 90 min; max activation, %; 0.58% of 410,000 active; in the data active = max activation above about 30%; note: 0% is about no effect
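Agonist mode: compounds and dopamine controls were applied to plated cells for 90 min at 37 degrees C after an overnight attachment at 1500 cells/well. Luminescent read-out followed 30 - 60 minutes at room temperature with DiscoveRx detection reagent.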
ATXN2 expr inh: ATXN2 expression inhibition; AID 1745845; 0.72% of 360,000 active; HEK-293 ATXN2-luciferase reporter, luminescence, 24 h; Potency, µM (doses to about 57 µM), inactives show at the highest dose activity change, negative = inhibition, usual class: inhibitors; note: potency is the fitted concentration of half-maximal effect; % is set by controls: 0 for no effect and ±100 for the full control effect; nearly all actives have a fitted effect of over 55% in size
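ATXN2-luciferase reporter cells (luciferase flanked by upstream and downstream ATXN2 gene portions) were treated 24 h at 37 °C with compounds at up to 57 uM. SteadyGlo luminescence gave expression; GF-AFC fluorescence gave viability.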
HepG2 tox: kills HepG2 cells in TGF-b inhibitor counter-screen | 0.76% of 410,000 active | HepG2 CAGA-GFP viability, ATP luminescence, 18 h | Potency, µM (series often up to 46.1 µM), for inactives: at the top dose activity change, negative = cytotoxicity, most hits filed as cytotoxic; note: potency is the fitted concentration of half-maximal effect
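HepG2 CAGA-GFP cells (1000/well, DMEM with 1% FBS) received compound, then TGF-beta at 500 pg/mL final, and were incubated 18 hours at 37 degrees C. Viability was read by CellTiter-Glo luminescence. Media-only wells were set as complete cell-killing and DMSO as no toxicity.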
ATXN viability: reduces viability in counter-screen for ATXN expression inhibitors; 0.49% of 400,000 active; S2 cells (HEK-293 line with an ATXN2-luciferase reporter) viability, CellTiter-Fluor protease fluorescence, 24 h; AID 651635; Potency, µM (highest dose often 56.7 µM), hits mostly cytotoxic; note: potency is the fitted concentration of half-maximal effect; nearly all actives have a fitted effect of over 40% in size
Active calls of the source: *; ! = a repeat was not active; [ ] = another dose, or the depositor's remark. Unless noted, calls come from the whole dose curve; as a rule, active = well fitted curve in the direction sought with a large enough effect; inconclusive = small, poorly fitted or top-dose-only effect, or another doubt; inactive = no such curve, though single readings can be large; an effect the other way counts as inactive or inconclusive.

Results for CN(CCO)c1cc(Sc2nc3ccccc3s2)c2nonc2c1[N+](=O)[O-] ?
D3 antag: -84*; TGFb inhibitor: inconclusive; DRD3 agonist: -37; ATXN2 expr inh: 10µM*; HepG2 tox: -99%; ATXN viability: 14µM*

Results for O=c1c2cccnc2[nH]c(=S)n1CCCN1CCN(c2ccc(F)cc2)CC1 ?
D3 antag: -65*; TGFb inhibitor: -7%; DRD3 agonist: 0; ATXN2 expr inh: 26%; HepG2 tox: 2%; ATXN viability: inactive

What do the screens show for `COc1cc2c(=O)n(CCc3ccccc3)c(=O)n(CC(=O)Nc3ccccc3)c2cc1OC`?
TGFb inhibitor: inconclusive; DRD3 agonist: -1; ATXN2 expr inh: -18%; HepG2 tox: -9%; ATXN viability: inactive

Results for COc1ccccc1CNc1ccc(Br)cn1 ?
D3 antag: 7; TGFb inhibitor: -1%; DRD3 agonist: 33*; ATXN2 expr inh: 54%; HepG2 tox: -5%

Results for OC[C@H]1O[C@H](O[C@]2(CCl)O[C@H](CCl)[C@@H](O)[C@@H]2O)[C@H](O)[C@@H](O)[C@H]1Cl ?
ATXN2 expr inh: 8%; ATXN viability: inactive

Results for Cc1ccc(OCCCCN2CCCCC2)cc1 ?
D3 antag: -13; TGFb inhibitor: 6%; DRD3 agonist: -6; HepG2 tox: -8%

How did Cc1ccc(S[C@@H](CCN2CC[C@H](C)CCC2=O)c2ccccc2)cc1 do in these assays?
D3 antag: 15; TGFb inhibitor: inconclusive; DRD3 agonist: -2; ATXN2 expr inh: -17%; HepG2 tox: -16%; ATXN viability: inconclusive

What do the screens show for `CO[C@@H]1[C@@H](O[C@@H]2O[C@H](C)[C@@H](O[C@H]3C[C@@](C)(O)[C@@H](OC(=O)CC(C)C)[C@H](C)O3)[C@H](N(C)C)[C@H]2O)[C@@H](CC=O)C[C@@H](C)C(=O)/C=C/C2OC2C[C@@H](C)OC(=O)C[C@H]1OC(C)=O` (some centres undefined)?
DRD3 agonist: 10

How did O=C(c1ccccc1)c1ccc(OCCCCN2CCCCC2)cc1 do in these assays?
D3 antag: -87*; TGFb inhibitor: 0%; DRD3 agonist: -4; ATXN2 expr inh: -2%; HepG2 tox: -9%; ATXN viability: inactive

Results for CC1(C)C2CCC1(C)C(NC(=O)COC(=O)c1ccc(S(C)(=O)=O)c([N+](=O)[O-])c1)C2 (centres undefined) ?
TGFb inhibitor: 5µM*; HepG2 tox: 6.3µM*

What do the screens show for `CN(C)S(=O)(=O)c1ccc(Cl)c(NC(=O)COC(=O)c2cc(-c3ccccc3)nc3ccccc23)c1`?
D3 antag: 3; TGFb inhibitor: 2%; DRD3 agonist: 36*; ATXN2 expr inh: -1%; HepG2 tox: 2%; ATXN viability: inconclusive

What do the screens show for `COc1ccccc1N1CCN(CCCCOc2cccc3ccccc23)CC1`?
D3 antag: -69*; TGFb inhibitor: -10%; DRD3 agonist: 10; ATXN2 expr inh: -18%; HepG2 tox: -22%; ATXN viability: inconclusive

What do the screens show for `CC1CCCN(CC(=O)Nc2ccc(S(=O)(=O)N3C(C)CCCC3C)cc2)C1` (centres undefined)?
D3 antag: -51*; TGFb inhibitor: 0%; DRD3 agonist: -2; HepG2 tox: 6%; ATXN viability: inconclusive

Results for Cc1cc(=O)oc2cc(OCC3CC(c4ccc(Cl)cc4)=NO3)ccc12 (centres undefined) ?
D3 antag: 13; TGFb inhibitor: -3%; DRD3 agonist: 0; ATXN2 expr inh: -10%; HepG2 tox: -22%; ATXN viability: inactive

Results for Cc1nc2c(C(=O)NCCc3ccc(Cl)cc3)cnn2c(C)c1Cc1ccc(F)cc1 ?
TGFb inhibitor: 7.1µM*; DRD3 agonist: -9; HepG2 tox: -95%

How did O=C(c1nc[nH]c1C(=O)N1CCc2ccccc2C1)N1CCc2ccccc2C1 do in these assays?
D3 antag: 36; TGFb inhibitor: 1%; DRD3 agonist: 142*; ATXN2 expr inh: 0%; HepG2 tox: -26%; ATXN viability: inactive

Results for Cc1cc(C)n(-c2nnc(Nc3ccc(C)c(Cl)c3)c3ccccc23)n1 ?
TGFb inhibitor: 10µM*; DRD3 agonist: -10; ATXN2 expr inh: -5%; HepG2 tox: -21%; ATXN viability: inactive

How did Cc1cccc(C)c1NC(=O)C1(C)CSCC(=O)N1CCC(C)C (centres undefined) do in these assays?
D3 antag: 10; DRD3 agonist: 0

Results for Cn1cc(-c2ccc3nnc(C(F)(F)c4ccc5ncccc5c4)n3n2)cn1 ?
ATXN2 expr inh: -23%

Results for O=C(Nc1ccc(O)c2c(=O)cc(-c3ccccc3Cl)oc12)c1ccc(Cl)c(Cl)c1 ?
D3 antag: -83*; TGFb inhibitor: 5%; DRD3 agonist: -28; ATXN2 expr inh: 1%; HepG2 tox: 21%; ATXN viability: inactive

How did O=C(Nc1ccccc1C(=O)OCC(=O)c1c[nH]c2ccccc12)c1ccco1 do in these assays?
D3 antag: 19; TGFb inhibitor: -1%; DRD3 agonist: 35*; ATXN2 expr inh: 11%; HepG2 tox: -34%; ATXN viability: inactive

How did CC(=O)c1cc(C)c(OC(=O)c2ccccc2)c(C)c1 do in these assays?
D3 antag: 16; TGFb inhibitor: 0%; DRD3 agonist: 3; ATXN2 expr inh: 7%; HepG2 tox: 5%; ATXN viability: inactive

Results for COc1ccc(OC)c(Nc2c3ccccc3nc3ccccc23)c1 ?
D3 antag: inconclusive; TGFb inhibitor: 13µM*; DRD3 agonist: -27; ATXN2 expr inh: 11µM*; HepG2 tox: -27%; ATXN viability: 14µM*

Results for CN1CCN(c2cc3c(nn2)Oc2ccccc2N3C)CC1 ?
DRD3 agonist: -8; ATXN2 expr inh: 42%[25.6 µM]; ATXN viability: inactive

Results for Nc1cc2c(cc1Br)[nH]c(=O)c1ccccc12 ?
D3 antag: 3; TGFb inhibitor: 10µM*; DRD3 agonist: 5; ATXN2 expr inh: 0%; HepG2 tox: -98%; ATXN viability: inconclusive

What do the screens show for `CC(=O)c1ccccc1-c1ccc2c(c1)CC(CNC(=O)c1ccnc(Cl)c1)O2` (centres undefined)?
ATXN viability: inactive
